From PubChem BioAssay AID686978 (National Center for Advancing Translational Sciences (NCATS), 2013)
Among all 420,000 compounds or so, about 64,000 (15%) were called active. Not shown: some 27% with an inconclusive outcome. Calls follow the shape of the dose curve; as a rule, active = well fitted inhibition curve with a large enough effect; inconclusive = small, poorly fitted or top-dose-only effect; inactive = flat fitted curve, though single readings scatter. Only a sample is shown. Where a call stands in place of a potency, no number is given.
Potency is read from the fitted curve at half-maximal effect.

Assay: qHTS for Inhibitors of human tyrosyl-DNA phosphodiesterase 1 (TDP1): qHTS in cells in absence of CPT; also: nearly all actives have a fitted effect of over 55% in size
Conditions: DT40 Tdp1-/- hTDP1 cells, no CPT, ATP luminescence, 48 h; activity change, negative = growth inhibition: at 46.2 µM (top of the series)
Source text: Human tyrosyl-DNA phosphodiesterase 1 (TDP1) is a novel repair gene, and we propose to use it as a new target for anticancer drug development. TDP1 is not an essential protein, but under treatment with topoisomerase I poison (camptothecin: CPT), TDP1 works as a critical factor for cell survival. To directly identify novel TDP1 inhibitors active in a cellular environment, we have knocked-out the Tdp1 gene in chicken DT40 cells (Tdp1-/-) and generated a complemented counterpart cells that contains a stable transfection of the human TDP1 gene (Tdp1-/-;hTDP1 cells). For the primary screen, Tdp1-/-;hTDP1 cells will be exposed to small molecules in the presence or absence of CPT, and their growth kinetics will be evaluated after 48 hours by measuring ATP activity. […] The hit compounds will then be evaluated in the presence or absence of CPT using Tdp1-/- cells. […] In tertiary assays, biochemical gel-based assays will be used to assess whether the hit compounds specifically target TDP1.
To this end, we have screened this cell line against the MLSMR in two primary screens. In one screen we add CPT and in the other we screen in the absence of CPT; this AID represents the screen where CPT was absent.
NIH Chemical Genomics Center [NCGC]
NIH Molecular Libraries Probe Centers Network [MLPCN]
Assay Submitter (PI): Yves Pommier, NCI
DT40-hTDP1 cells without 20 nM Camptothecin (add 20 microL of DMSO in 1 L of cell culture medium) were dispensed at 400 cells/5microL/well in tissue culture treated 1536-well white wall/solid bottom assay plates (Greiner Bio-One North America, NC, U.S.A.) using a Multidrop Combi 8 channel dispenser (Thermo Fisher, Waltham, MA, USA). 23 nL compounds and controls were transferred using the pin tool (Kalypsys, San Diego, CA, USA) to the assay plates. The assay plates were then incubated at 37 masculineC for a minimum 48 hr. Three microL of Cell Titer Glo solution was added to the plates and incubated at RT in dark for 30 min. Luminescence was read using ViewLux (Perkin Elmer) with 1 sec exposure slow speed, high gain and 2x binning.
With `CC(C)(C)NC(=O)CN1CCC(NC(=O)C23CC4CC(CC(C4)C2)C3)CC1` the Potency was “inactive”.
In the case of `Cc1cc(C)c(C(N)=O)c(Cl)n1`, the Potency is reported as “inactive”.
With `Nc1nc(NCc2ccccc2)n(-c2ccccc2)n1` the Potency was “inactive”.
For `COc1ccc(C(=O)N[C@H](C(=O)NCc2ccccc2)C(C)C)cc1`, the Potency was “inactive”.
For `CCOc1ccccc1NC(=O)CCS(=O)(=O)c1cccc2nsnc12`, the Potency was “inactive”.
With `C=CCC(NCCCO)c1cccc(OC)c1OC` (centres undefined) the Potency was “inactive”.
For `O=C(CN1CCCCCC1)Nc1c(Cl)cc(Cl)cc1Cl`, the Potency was “inactive”.
In the case of `CC(=O)C[C@@H](O)CC(=O)[C@H]1OC(=O)CCCCCCc2ccccc21`, the Potency is reported as “inactive”.
For `O=C(COC(=O)c1cccc(Cl)c1Cl)NC1CCCCCC1`, the Potency was “inactive”.
For `O=S(=O)(c1ccc(F)cc1)N1CCN(Cc2ccccc2C(F)(F)F)CC1`, the Potency was “inactive”.
For `Cc1cc(=O)n2c3c(cccc13)CCC2`, the Potency was “inactive”.
For `CCCc1c2oc(C(=O)O)cc(=O)c2cc2c(=O)cc(C(=O)O)n(CC)c12`, the Potency was “inactive”.
With `N#Cc1c(NC(=O)c2ccc(N3CCOCC3)c([N+](=O)[O-])c2)sc2c1CCCC2` the Potency was 6.51 µM (active).
In the case of `O=C(Nc1ccccc1Cl)Nn1cnnc1`, the Potency is reported as “inactive”.
In the case of `O=[N+]([O-])c1ccc(NCCCO)c(C(F)(F)F)c1`, the Potency is reported as “inactive”.
In the case of `CCCOc1ccc(Cn2c(O)cc(=O)[nH]c2=O)cc1`, the Potency is reported as “inactive”.
With `CSc1nc(O)c(Cc2ccccc2)c(=O)[nH]1` the Potency was “inactive”.
With `CN(CC(=O)Nc1cccc(F)c1)C(=O)C1CSC2(C)CCC(=O)N12` (centres undefined) the Potency was “inactive”.
For `CN(C)C(=O)CCc1ccc2c3c([nH]c2c1)[C@]1(C)[C@@H](C(=O)N2CCCCC2)C[C@H](CC(=O)NCCC2=CCCCC2)C(=O)N1CC3`, the Potency was 16.4 µM (active).
In the case of `COc1cccc(C2CC(c3ccccc3)=NN2S(=O)(=O)c2ccccc2)c1OC` (centres undefined), the Potency is reported as 25.9 µM (active).
With `CCOC(=O)C1=C(CC)Nc2ccccc2N=C1N` the Potency was “inactive”.
In the case of `N/C(=N\c1nc2ccccc2o1)NC(=O)C(Cc1ccccc1)N1C(=O)c2ccccc2C1=O` (centres undefined), the Potency is reported as “inactive”.
In the case of `CC1=C(C(=O)Nc2ccccc2)C(c2cccs2)C(C#N)=C(SCC#N)N1` (centres undefined), the Potency is reported as 7.31 µM (active).
For `CCOC(=O)CNC(=O)/C(=C\c1ccc(F)cc1)NC(=O)c1ccccc1`, the Potency was “inactive”.
With `O=C(NCc1ccccc1Cl)NC(=O)c1csc([N+](=O)[O-])c1` the Potency was “inactive”.
With `O=C(Cn1nc(CNc2ccc(Cl)cc2)[n+]2c1CCCCC2)c1ccc(Cl)cc1` the Potency was 23.1 µM (active).
In the case of `O=C(NNS(=O)(=O)c1ccc(Cl)cc1)C1CCN(Cc2ccccc2)CC1`, the Potency is reported as “inactive”.
For `CCc1ccccc1NC(=O)c1cnn(-c2ccc(F)cc2)c1C1CCNCC1`, the Potency was “inactive”.
In the case of `C[n+]1cc(-c2ccccc2)oc1-c1ccccc1`, the Potency is reported as “inactive”.
